Screening results as filed in PubChem.
KB-V1 MDR tox: kills drug-selected multidrug resistant KB-V1 cells; AID 1347076; KB-V1 MDR cells viability, CellTiter-Glo, 72 h; 400,000 tested, 3.4% active; Potency, µM (titrated, usually from 46.1 µM), hits mostly cytotoxic; also: % is scaled to controls: 0 for no effect and ±100 for the full control effect; nearly all actives have a fitted effect of over 60% in size
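Drug-selected KB-V1 cells, grown in DMEM lacking phenol red with 10% FBS, receive compound titrations; after three days at 37 degrees C, surviving cell ATP is quantified by CellTiter-Glo luminescence and responses normalized and curve-fitted.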
RORgamma inh: inhibitors of mouse ROR gamma transcriptional activity; P51450; Drosophila S2 Gal4-RORgamma UAS-luciferase reporter, 20 h; Potency, µM (titrated, usually from 53.6 µM), for inactives: top-dose activity change, negative = inhibition, actives largely listed as inhibitors; 310,000 tested, 5.4% active; AID 2551; also: % is scaled to controls: 0 for no effect and ±100 for the full control effect; nearly all actives have a fitted effect of over 60% in size
Target sequence (P51450 whole entry, looked up, the tested form may be a part): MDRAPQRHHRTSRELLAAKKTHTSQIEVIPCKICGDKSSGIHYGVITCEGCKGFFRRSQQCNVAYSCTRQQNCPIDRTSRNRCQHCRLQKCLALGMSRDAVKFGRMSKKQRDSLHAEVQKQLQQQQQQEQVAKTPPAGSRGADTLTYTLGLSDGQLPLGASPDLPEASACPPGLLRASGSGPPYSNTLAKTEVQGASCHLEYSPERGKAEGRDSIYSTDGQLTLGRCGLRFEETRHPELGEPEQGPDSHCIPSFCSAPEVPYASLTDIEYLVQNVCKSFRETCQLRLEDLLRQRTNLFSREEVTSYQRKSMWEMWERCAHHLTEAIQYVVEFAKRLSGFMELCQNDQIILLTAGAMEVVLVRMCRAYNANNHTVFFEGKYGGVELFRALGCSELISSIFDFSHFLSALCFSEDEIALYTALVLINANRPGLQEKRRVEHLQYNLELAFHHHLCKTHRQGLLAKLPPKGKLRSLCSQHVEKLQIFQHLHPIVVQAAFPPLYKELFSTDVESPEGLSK
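Drosophila S2 cells stably expressing Gal4-DBD/mouse RORγ fusion under metallothionein promoter plus UAS-luciferase; compound 1 h, then 700 uM CuSO4 induction for 20 h at ambient temperature; inhibition read as reduced luminescence.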
KB-3-1 tox: kills parental KB-3-1 adenocarcinoma cells; KB-3-1 viability, CellTiter-Glo ATP luminescence, 72 h; 400,000 tested, 1.4% active; Potency, µM (titrated, usually from 46.1 µM), usual class: cytotoxic; AID 1347075; also: % is scaled to controls: 0 for no effect and ±100 for the full control effect; nearly all actives have a fitted effect of over 60% in size
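Cytotoxicity in the drug-sensitive parental line KB-3-1 was scored as loss of CellTiter-Glo luminescence following 72 h incubation with compound. Values come from curve fitting of normalized concentration-response data.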
Gal4-VP16 FLuc: inhibits Gal4-VP16 luciferase reporter, ROR gamma counter-screen; Potency, µM (doses to about 53.6 µM), for the others: at the highest dose activity, negative = inhibition, most hits filed as inhibitors; 310,000 tested, 3.5% active; Drosophila S2 Gal4-VP16 UAS-luciferase, luminescence, 20 h;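 also: Gal4-VP16 expression switched on by copper sulfate through the metallothionein promoter; % is scaled to controls: 0 for no effect and ±100 for the full control effect; nearly all actives have a fitted effect of over 50% in size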
MCF10A rereplic: induces DNA re-replication in MCF 10a normal breast cells. 350,000 tested, 2.9% active. AID 624296. MCF 10A DNA re-replication, Hoechst nuclear intensity, 48 h. Potency, µM (titrated, usually from 46.1 µM), inactives show at the top dose activity, positive = re-replication, hits mostly activators; also: % of control where 0% means no effect; nearly all actives have a fitted effect of over 50% in size
SW480 rerep: induces DNA re-replication in SW480 colon adenocarcinoma cells | Potency, µM (doses to about 46.1 µM), without a hit: at the highest dose re-replication activation, actives largely listed as activators | SW480 DNA re-replication, Hoechst DNA content imaging, 48 h | 340,000 tested, 1.8% active; also: % of control where 0% means no effect; nearly all actives have a fitted effect of over 55% in size
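First, 250 cells per well were seeded. Next, compound or vehicle (23 nL) was pinned in, plates sat 48 hr at 37 C. Finally Hoechst was added for 40 min before fluorescence scanning.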
Active calls of the source: *; i = inactive; ? = inconclusive; nt = not tested or not shown; [ ] = another dose, or the depositor's remark. An excerpt weighted towards active compounds, which were near 10% of everything screened. Calls follow the shape of the dose curve; as a rule, active = well fitted curve in the direction sought with a large enough effect; inconclusive = small, poorly fitted or top-dose-only effect, or another doubt; inactive = no such curve, though single readings can be large; an effect the other way counts as inactive or inconclusive. Potency is read from the fitted curve at half-maximal effect.

SMILES	KB-V1 MDR tox	RORgamma inh	KB-3-1 tox	Gal4-VP16 FLuc	MCF10A rereplic	SW480 rerep
CCN(CC)C(=O)CSc1nc2cc3c(cc2c(=O)n1CCCCCC(=O)NCc1ccc(OC)cc1)OCO3	?	-20%	i	-12%	18µM*	16%
COC(=O)Nc1nnc(Cc2ccc(OC)cc2)s1	i	13%	i	-3%	2%	-4%
CC1(C)SC(=S)N(/N=C/c2cccnc2)C1N(O)C(=O)Nc1ccccc1 (configuration not stated)	i	-11%	i	6%	5%	-7%
COCCNC(=O)C(C#N)c1nc2ccccc2nc1N1CCCCCC1 (configuration not stated)	4.1µM*	-3%	i	-2%	?	-210%
Cc1ccc(C(=O)c2cc([N+](=O)[O-])ccc2N2CCOCC2)cc1	0.82µM*	12%	2.1µM*	-3%	3.7µM*	3.7µM*
CCC(C)NC(=O)c1c(N)n(/N=C/c2cccnc2)c2nc3ccccc3nc12 (configuration not stated)	?	-20%[10 µM]	?	-6%	2.1µM*	5.8µM*
CC(C)COc1ccc(CNC(=S)Nc2ccccc2)cc1Cl	i	5µM*	i	13µM*	?	?
COc1cccc(CN2CCC2(C)C(=O)Nc2ccc3c(c2)OCO3)c1F (configuration not stated)	?	nt	i	nt	nt	nt
Cc1cccc(N2CCN(C(=O)CSCc3c(C)noc3C)CC2)c1C	1.8µM*	?	3.7µM*	10µM*	11%	14%
CCOC(=O)N1CCC(NC(=O)c2ccc3c(c2)N=C(CC)c2cc(C)ccc2S3)CC1	?	?	7.3µM*	-1%	?	?
Cc1cccc(Cc2c(C)nc3nc(SCc4ccccc4C)nn3c2C)c1	i	nt	i	nt	nt	nt
Cc1cccn2c(=O)c(C(=O)NCc3cccc(F)c3)cnc12	?	nt	i	nt	nt	nt
COc1ccc(C)c2sc(N(Cc3cccnc3)C(=O)C3CCCCC3)nc12	i	nt	i	nt	nt	nt
Cc1ccc(Sc2nc3ccc(C)cn3c(=O)c2/C=N/O)cc1	i	-42%	i	-4%	16µM*	?
COC(=O)c1cc(NC(=O)Cn2ncc3c2-c2ccccc2OC3)cc(C(=O)OC)c1	i	nt	i	nt	nt	nt
COc1ccc2nc(/N=C\N(C)C)sc2c1	i	-4%	i	-6%	2%	6%
Cc1ccc(S(=O)(=O)c2cc3ccccc3oc2=Nc2ccc3c(c2)OCO3)cc1	i	-12%	i	-5%	-2%	0%
COC(=O)Cc1ccc(NC(=S)Nc2ccccn2)cc1	i	5µM*	i	?	5%	-16%
O=C(NCc1cccc(Cl)c1)c1ccc(-n2cncn2)c2ccoc12	i	nt	i	nt	nt	nt
COCCCNC(=O)c1cc(-c2cccnc2)nc2ccccc12	i	5%	i	1%	3%	-3%
C=CCn1c(SCC(=O)c2cccs2)nc2sc(C)cc2c1=O	7.3µM*	?	i	6%	?	0%
C[C@@H](/C=C\c1cccc(Oc2ccc(F)cc2)c1)N(O)C(N)=O	nt	-21%	nt	-1%	nt	nt
CCOC(=O)c1ccc(OC(=O)c2cn(-c3ccc(C)cc3)c(=O)c3ccccc23)cc1	i	nt	i	nt	nt	nt
c1ccc(Cc2nnc3sc(-c4ccncc4)nn23)cc1	i	1%	i	-10%	17%	0%
COc1cccc(/C=N/n2c(C)nc3ccccc3c2=O)c1O	i	3.2µM*	i	16µM*	?	?
SMILES	KB-V1 MDR tox	RORgamma inh	KB-3-1 tox	Gal4-VP16 FLuc	MCF10A rereplic	SW480 rerep
Cc1ccc(Nc2nc3ccccc3[nH]2)nc1	?	5µM*	?	5µM*	10%	16%
O=C(OCC(=O)N1CCCCC1)c1cc2ccccc2cc1O	i	6%	i	-16%	7%	10%
NC(=O)COC(=O)CCCSc1nc2ccccc2s1	i	7.9µM*	i	13µM*	-3%	-5%
Cn1c(SCC(=O)N/N=C/c2cc([N+](=O)[O-])ccc2O)nnc1-c1ccccc1	i	-26%	?	-11%	3%	?
COc1c(C)cccc1C(=O)Nc1cccc2ccc(C)nc12	i	nt	i	nt	nt	nt
COc1ccc2oc(/C=C/N(C)C)c(C(=O)c3ccc(Cl)cc3)c2c1	i	17%	i	-8%	6.3µM*	18%
CC1=CC(=C(C#N)c2nc3ccccc3s2)C=C(C)N1c1ccc(F)cc1	i	?	i	-5%	?	6%
Clc1ccc2c(N/N=C/c3cccc(Br)c3)ccnc2c1	i	-117%	?	?	?	?
Cc1c(N/N=C(\C#N)C(=O)c2ccccc2)c(=O)n(-c2ccccc2)n1C	?	16µM*	?	?	16%	?
Cc1ccc(NC(=S)NC(=O)C2CCCC2)c(Br)c1	i	nt	i	nt	?	-23%
Cc1ccc2c(c1)c1c3n2CCN(CCC#N)C3CCC1 (configuration not stated)	18µM*	nt	i	nt	nt	nt
CCOc1ccc(C(=O)c2cc([N+](=O)[O-])ccc2N2CCOCC2)cc1	?	7%	0.029µM*	-7%	?	0.058µM*
CC1(C)COC(/C=C/c2cccc([N+](=O)[O-])c2)=N1	i	?	?	1.4µM*	14µM*	?
CC(=O)Nc1ccc(-c2csc(N/N=C(/C)c3ccccc3)n2)cc1	i	-20%	i	16%	11%	-2%
CC(C)(C)c1ccc(OCC(=O)N/N=C/c2cc(Br)ccc2OC(=O)c2ccco2)cc1	7.3µM*	0.25µM*	?	1.3µM*	2%	13%
S=c1[nH]nc(-c2ccc3ccccc3n2)n1-c1cc(Cl)cc(Cl)c1	16µM*	0.79µM*	i	2.2µM*	20%	-1%
COc1ccc(S(=O)(=O)Nc2ccccc2C(F)(F)F)cc1	i	19%	i	-4%	-1%	10%
O=C(CN1C(=O)C2(SCC(=O)N2c2cccc(Cl)c2)c2ccccc21)NCCc1ccccc1 (configuration not stated)	i	nt	15µM*	nt	nt	nt
